# According to PubChem BioAssay AID1508600 (Functional Genomics Laboratory (NCATS/FGL), 2020):
# Hit rate of the full screen: of about 53,000 sequences, about 3,700 (7%) were called active.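 Rule for the calls: active = gene knockdowns whose robust z-score for IL-1 alpha signal is at least 2 or at most -2, so actives lie on both sides; inactive = the rest.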 The sample as a whole holds a higher share of actives than the screen did.
# Assay: Components of the Cytosolic LPS Sensing Pathway: Gene Identification via Genome-wide siRNA Screen;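 note: robust z of the log signal after scaling to non-targeting control siRNA wells of the plate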
# Conditions: RAW264.7 macrophages, IL-1a HTRF, actives lie on both sides, screened at 100 nM (by protocol), cells primed 5 h with Pam3CSK4 first
# Procedure, shortened: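 Knockdown: 100 nM siRNA, 48h, RAW264.7. Stimulation: Pam3CSK4 5 h, then LipidA via TransIT-TKO 24 h. Output: supernatant IL-1a HTRF, negative-control-normalized, log robust z-score; viability by CellTiter-Glo.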
row,Sequence,z-score
1,GGACAUGACAUCCAAAGACTT against Prmt1,-0.649 (inactive)
2,GGUGUUUGGGAAAGGUCUGTT against Trpm1,-1.33 (inactive)
3,GGCACUUCUUAAUCCCACATT against Nfe2,-2.41 (active)
4,GGCAAUAACUGCUUUAUCUTT against Olfr509,-0.68 (inactive)
5,CCCAAGCAACCCUUAUCAATT against Mcee,-0.315 (inactive)
6,GGUUCUCUACAAAGUAAGUTT against Slc35e1,-0.0459 (inactive)
7,GGGCAAACCGGAAAAACAGTT against Ccdc71,-2.06 (active)
8,CCAAAUAUGUACUUCAUGGTT against Adipor1,-0.147 (inactive)
9,GGUUCGAGUCUCUUACUCUTT against Pou4f3,-0.574 (inactive)
10,GGACUCUUUUGGACCUAAGTT against Hilpda,-1.24 (inactive)
11,CGUUCAGUGUCUGCAGGUUTT against Mrps12,-0.0575 (inactive)
12,CCUCAAACUAACCACUCACTT against Olfr1045,-1.13 (inactive)
13,GGGCAAAAUAUGAAAUACATT against Pate6,2.92 (active)
14,GGUAUCCAGAUGAAAGAUGTT against Nlrp10,-1.13 (inactive)
15,GGGAAAUUUAAAAACCUGGTT against Hoxa2,-0.139 (inactive)
16,GGCAAAAAGAUAGGAGCUGTT against Txn1,0.57 (inactive)
17,GCUGUUAAACGAAAUGUACTT against Esx1,-0.298 (inactive)
18,GGCCAACACUCAGAAAAGGTT against Zfp474,1.59 (inactive)
19,GCCAUCGUCUACCUAUGACTT against Olfr358,-1.85 (inactive)
20,GGAUUCCACAAUUUUUGUATT against Ncoa6,-0.399 (inactive)
21,GGCUACUGUUGCUGCAUUUTT against Lin7c,-2.49 (active)
22,GGAAAGAUAGAAGACAAACTT against Spry4,-0.0777 (inactive)

row,Sequence,z-score
1,GGCUAUGAUGAUUAUAAUGTT against Hnrnph1,0.724 (inactive)
2,GGAUUUAUUUCCGAUUCGATT against Nalcn,-0.0152 (inactive)
3,GGUCUUCAUGAAAACCCUCTT against Polr2d,-0.967 (inactive)
4,CCGUGAUCUUAAACCCUCUTT against Mapk7,-0.988 (inactive)
5,GCUCGAGGACUAUAUGAAUTT against Xrcc1,2.03 (active)
6,GCAGACGACAAGUUCUACATT against Tbcb,-0.666 (inactive)
7,GGAGAAAGGUUUUGUUAUGTT against Gtf2h2,1.5 (inactive)
8,GGCACAUUCAACAACAUUUTT against Zfp592,1.61 (inactive)
9,GCAUUUCGUCAGGGCAAAATT against Fuca1,-0.515 (inactive)
10,GGAUAUCCUUUCAAUAGAATT against Mcf2,-0.225 (inactive)
11,GGUAGAAGAGAACUGGACATT against Oas1a,0.228 (inactive)
12,GCAGCUCUAGGUGUUCAGUTT against Gjc3,0.955 (inactive)
13,GGAAUAUGUGCAGAAGCUGTT against Fgd2,-1.2 (inactive)
14,CGAUUGACUUAAGAUUCAGTT against Hlf,-0.612 (inactive)
15,GGAAGUUCGUGGAAGGCAATT against Pck1,0.188 (inactive)
16,GGACAACUACAUUGUACUGTT against Insr,-1.16 (inactive)
17,GGCGAUACUUGGAAAAAUCTT against Nln,-0.508 (inactive)
18,GGCACAAAGCAAGAUUACCTT against Cebpz,0.422 (inactive)
19,GGGACAACACUCUUUUACUTT against Nab2,0.696 (inactive)
20,GGGAUCAAGUUAAAUAGACTT against Snhg16,-0.184 (inactive)
21,GCCAGAGGAUAACCUAUCGTT against Dsg4,-0.254 (inactive)
22,GGCAUUUAAAUCUGUGUGUTT against Slc39a6,-0.471 (inactive)

row,Sequence,z-score
1,CGAUAUUUAUCAUGAGUGCTT against Nlrp9c,-1.9 (inactive)
2,GGUUGAUGACAACAAGAAATT against Rps12,-0.368 (inactive)
3,GGCUGAACAAGAGAAACCATT against Ppdpf,-2.49 (active)
4,GCUGUGCCCUAAAGACUGGTT against Clec2m,2.27 (active)
5,GGAAGAAAUGAUGAAUGACTT against Chmp2a,2.36 (active)
6,GGUUAUUGGCACUUUUAGATT against Ect2,0.0504 (inactive)
7,CCCUUUCAUUGUGCAUUAATT against Hdhd2,-2.22 (active)
8,GGAACUAUACCAAAGGCAATT against Cfap65,-0.198 (inactive)
9,GCUCGGUUAAGAGCCCAUGTT against Pabpn1l,-2.11 (active)
10,GGAGAUCGAUAUUCGACUATT against 4933434E20Rik,-2.48 (active)
11,GGUGCUAAAAAUGAGCCUUTT against Urm1,-1.66 (inactive)
12,GGUACAAAGACUGACGAGUTT against Gnptg,0.00278 (inactive)
13,CCUUUACACGUAAAAGAAGTT against Zfp445,-0.194 (inactive)
14,CCGCCUCGUACAUGAUAUUTT against Mrgpra2b,0.653 (inactive)
15,GGAGUUUACUGAGUUUUAGTT against Prkaca,4.49 (active)
16,CGCGUUUCGUGUUUCAAAATT against Mus81,-0.464 (inactive)
17,GGAUACAAUGCAACUGUCCTT against Kif4,-1.08 (inactive)
18,GGAGCAUGUCUUUAAGAAGTT against Stac,-1.15 (inactive)
19,GGCCUUAAAAUACCUUUGATT against Srpx,1.12 (inactive)
20,GGUUACAGAGAGACAUCAUTT against Cdk5rap2,0.942 (inactive)
21,CCCUUUCGGGCAAUGGACUTT against Olfr986,-0.0157 (inactive)
22,GGCCAUUAAUUACUACGAGTT against Ttc21a,0.368 (inactive)

row,Sequence,z-score
1,GGUCUCUCAUUACCACAUUTT against Olfr69,1.75 (inactive)
2,AACUGUACAUUGAAGCAGATT against Cstf3,0.391 (inactive)
3,GGUUCCUCUUGUGAGUGCCTT against Gpr137b,-0.974 (inactive)
4,GGCCUUCGUCAUCUUCAAGTT against Snrpa,1.05 (inactive)
5,GCAACAACGAGUCAUGGCUTT against Plcd1,-0.502 (inactive)
6,GGCCUGGAUUCCUUAACAATT against Lgi1,-3.23 (active)
7,GGAUGAGGAUGGCUAUAAGTT against Zc3h10,0.585 (inactive)
8,GGAAAACCAGCACAAUUUATT against Cadm1,2.49 (active)
9,GCCCUUUCGCCUAUGGUUUTT against Tedc1,0.931 (inactive)
10,GGGAUGUGUACCGUUACAUTT against 1700010I14Rik,0.155 (inactive)
11,GCAAUAGAAAAGUCCGUGGTT against Rbsn,-1.12 (inactive)
12,GCUUCACCUGACAAUGACUTT against Tsc22d3,1.2 (inactive)
13,GCGUAGACUUGAGGACUUATT against Uimc1,-0.705 (inactive)
14,GCUUUUAACAUCGAGUAAUTT against Top2b,-0.627 (inactive)
15,GGAGACUUGCUAAAUGCCCTT against Fkbp7,-0.0461 (inactive)
16,GGGACAUGAGCCAUUCAUCTT against Lcor,0.749 (inactive)
17,CCUACCCGAUUAUUCUUACTT against C2cd2l,0.125 (inactive)
18,GGAAAAAAUCAAGAGUGAATT against Fam50a,-0.157 (inactive)
19,GGUGUUUGAGUCAACAGACTT against Oard1,-2.1 (active)
20,CCAUUCUGAAUCUCUAAUCTT against Pigw,0.134 (inactive)
21,GCGUAGGUUACGUUCAAGGTT against Ermard,2.74 (active)
22,CCAGUUGUGCAAUCAACAATT against Fam98c,-0.367 (inactive)

row,Sequence,z-score
1,GGCUUGGUGUUUUGAUUAGTT against Rogdi,1.6 (inactive)
2,GGCAGUGGAGCUGGACAAATT against Nkx2-5,2.45 (active)
3,GGUAGAGAUGUACAUUUGGTT against Chrdl2,-1.72 (inactive)
4,GCUGUCACUUUGAAUCCCUTT against Nrg1,-0.988 (inactive)
5,GCUAGAUCCAUCCAUAUAGTT against Misp,-1.26 (inactive)
6,GAUAUCACGGUCAUCUGUCTT against Pde6h,-0.19 (inactive)
7,GGUAGAAGAGAGUAUCAACTT against Commd1,1.28 (inactive)
8,CGGCAAGAUGUCUACUAACTT against Wdtc1,0.655 (inactive)
9,GGAGUUGUUGUGCUUUUAATT against Tmem45a,3.02 (active)
10,GGAUAUGCCUCCCUUGAUGTT against Gstt3,-2.4 (active)
11,CUUGUCAAGUGAUGAAAUGTT against Xlr,-0.546 (inactive)
12,GGUUUGAAUUCAAGUUCAUTT against Klhl5,0.616 (inactive)
13,CCCUUGUCUAAAAUAUACATT against Zfp941,-0.387 (inactive)
14,GGAGCGUAGAUAACUUAUCTT against Itprid2,-0.0474 (inactive)
15,GCUUUAAACUGAGUGAUAATT against Zfp451,-0.564 (inactive)
16,GGAGGAGUUUCGCUACGGATT against Sars2,-0.00587 (inactive)
17,GGAGAUCUGCUCUAAUUAUTT against Eif1ax,2.21 (active)
18,GGCUUUAUAUGAAACUCCUTT against Acrv1,-2.01 (active)
19,CGAUUUGCCCAAUAAAGAATT against Scn9a,0.223 (inactive)
20,GGAUACGCUUGUCCCACCATT against Mdm1,-0.649 (inactive)
